From PubChem BioAssay (EPA / NIEHS) come the findings set out here.

Calls of active or inactive are those of the source. The calls were made as follows: active = hit-call score of the fitted dose curve at least 0.9, where 1 is the maximum; inactive = score below 0.9.

Read-out in assay [1]: urokinase plasminogen activator (uPA), PLAU (gene 5328)
Nature of the assay: BSK_KF3CT_uPA: BioMAP Diversity Plus: KF3CT Assay for urokinase plasminogen activator (uPA) Biomarker Activity (AID 2283075). The note with it: primary human keratinocytes with fibroblasts; actives raise or lower the signal. The procedure, abridged:
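ELISA readout of uPA, analyzed for signal gain or loss relative to DMSO, from a human primary keratinocyte–foreskin fibroblast co-culture measured 24 h after chemical treatment.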

Read-out in assay [2]: CD40, CD40 (gene 958)
The experiment in a line: BSK_LPS_CD40: BioMAP Diversity Plus: LPS Assay for CD40 Biomarker Activity (AID 2283076). To be noted: primary human HUVEC with PBMC; actives raise or lower the signal. An outline of the steps:
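Primary human umbilical vein endothelial cells co-cultured with peripheral blood mononuclear cells, LPS-stimulated, were dosed with chemical and read 24 h later. CD40 levels were measured by ELISA and fitted bidirectionally against DMSO as negative control and baseline.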

Read-out in assay [3]: E-selectin (Homo sapiens) (UniProt P16581)
Nature of the assay: BSK_LPS_Eselectin: BioMAP Diversity Plus: LPS Assay for Eselectin Biomarker Activity (AID 2283077). The note with it: primary human HUVEC with PBMC; actives raise or lower the signal. The procedure, abridged: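 Human umbilical vein endothelial cells co-cultured with peripheral blood mononuclear cells under LPS stimulation; E-selectin measured by ELISA 24 h after chemical dosing. Activity fitted bidirectionally against DMSO as negative control and baseline.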

Read-out in assay [4]: Interleukin-8 (IL8), CXCL8 (gene 3576)
The experiment in a line: BSK_LPS_IL8: BioMAP Diversity Plus: LPS Assay for Interleukin-8 (IL8) Biomarker Activity (AID 2283078). The note with it: primary human HUVEC with PBMC; actives raise or lower the signal. The procedure, abridged:
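Human umbilical vein endothelial cells co-cultured with PBMC were stimulated with LPS; IL-8 levels were measured by ELISA 24 h after chemical dosing. Activity was fitted bidirectionally against DMSO as negative control and baseline.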

The nature of assay [5]: BSK_LPS_SRB: Viability Assessment in the BioMAP Diversity Plus: LPS Assay (AID 2283079).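 Also: total protein by sulforhodamine B absorbance as a cytotoxicity measure; measured one day after compound addition; fitted in both directions against DMSO so loss or gain of signal counts.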 To be noted: primary human HUVEC with PBMC. An outline of the steps: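 Human umbilical vein endothelial cells co-cultured with PBMC (LPS system) were dosed for 24 h. Total protein was stained with 0.1% sulforhodamine B after 10% TCA fixation, read at 560 nm, and fitted bidirectionally against DMSO baseline.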

Read-out in assay [6]: Interleukin-1 alpha (IL1a), IL1A (gene 3552)
Nature of the assay: BSK_LPS_IL1a: BioMAP Diversity Plus: LPS Assay for Interleukin-1 alpha (IL1a) Biomarker Activity (AID 2283080). The note with it: primary human HUVEC with PBMC; actives raise or lower the signal. An outline of the steps: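 Human umbilical vein endothelial cells co-cultured with peripheral blood mononuclear cells were LPS-stimulated and exposed to test chemicals for 24 h. IL-1 alpha was quantified by ELISA, with bidirectional curve fitting against DMSO as the negative control and baseline.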

Read-out in assay [7]: Monocyte Chemoattractant Protein-1 (MCP1), CCL2 (gene 6347)
The experiment in a line: BSK_LPS_MCP1: BioMAP Diversity Plus: LPS Assay for Monocyte Chemoattractant Protein-1 (MCP1) Biomarker Activity (AID 2283081).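 As to AC50: co-culture stimulated with LPS; secreted MCP-1 protein quantified by ELISA in culture supernatant.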 The note with it: primary human HUVEC with PBMC; actives raise or lower the signal. An outline of the steps:
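HUVEC plus PBMC co-culture (human primary cells, LPS system) exposed to test chemical for 24 h; MCP-1 measured by ELISA. Bidirectional curve fitting against DMSO baseline; parallel SRB total-protein staining flags overt cytotoxicity.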

Assay [8] is described as follows: BSK_LPS_PGE2: BioMAP Diversity Plus: LPS Assay for Prostaglandin E2 (PGE2) Biomarker Activity (AID 2283082).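 As to AC50: secreted prostaglandin E2 measured by ELISA in LPS-stimulated co-culture.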 The note with it: primary human HUVEC with PBMC; actives raise or lower the signal. The procedure, abridged: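 LPS-activated HUVEC/PBMC co-culture; cmpd dosed, 24 h; PGE2 by ELISA; bidirectional fit vs DMSO; SRB (0.1%, TCA-fixed, 560 nm) in parallel plates for overt cytotox.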

Read-out in assay [9]: Macrophage colony-stimulating factor (MCSF), CSF1 (gene 1435)
Nature of the assay: BSK_LPS_MCSF: BioMAP Diversity Plus: LPS Assay for Macrophage colony-stimulating factor (MCSF) Biomarker Activity (AID 2283083). To be noted: primary human HUVEC with PBMC; actives raise or lower the signal. The procedure, abridged:
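Human umbilical vein endothelial cells co-cultured with peripheral blood mononuclear cells were exposed to compound for 24 h. M-CSF levels were measured by ELISA, and bidirectional curve fitting used DMSO as the negative control and baseline.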

Read-out in assay [10]: Tumor necrosis factor (Homo sapiens) (UniProt P01375)
Nature of the assay: BSK_LPS_TNFa: BioMAP Diversity Plus: LPS Assay for Tumour Necrosis Factor alpha (TNFa) Biomarker Activity (AID 2283085). The note with it: primary human HUVEC with PBMC; actives raise or lower the signal. The procedure, abridged: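 Read-out is ELISA of TNFa in primary human endothelial cell–PBMC co-cultures at 24 h after compound. Activity in either direction was fitted against DMSO.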

Read-out in assay [11]: Vascular cell adhesion molecule 1 (VCAM1), VCAM1 (gene 7412)
The experiment in a line: BSK_LPS_VCAM1: BioMAP Diversity Plus: LPS Assay for Vascular cell adhesion molecule 1 (VCAM1) Biomarker Activity (AID 2283086). The note with it: primary human HUVEC with PBMC; actives raise or lower the signal. An outline of the steps: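 HUVEC + PBMC co-culture, LPS system; compound 24 h; VCAM-1 by ELISA; bidirectional fit vs DMSO control; parallel SRB (0.1%, TCA-fixed, 560 nm) for cytotoxicity.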

Read-out in a further assay: CD38, CD38 (gene 952)
Nature of the assay: BSK_SAg_CD38: BioMAP Diversity Plus: SAg Assay for CD38 Biomarker Activity (AID 2283087). To be noted: primary human HUVEC with PBMC; actives raise or lower the signal. The procedure, abridged: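 Human HUVEC plus PBMC co-culture stimulated with superantigen; CD38 measured by ELISA 24 h after chemical dosing. Fluorescence read-out, bidirectional fit against DMSO; cytotoxicity tracked in parallel by SRB and Alamar Blue.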

Read-out in assay [12]: CD40, CD40 (gene 958)
The experiment in a line: BSK_SAg_CD40: BioMAP Diversity Plus: SAg Assay for CD40 Biomarker Activity (AID 2283088). To be noted: primary human HUVEC with PBMC; actives raise or lower the signal. The procedure, abridged: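 Human umbilical vein endothelial cells co-cultured with PBMC; CD40 levels measured by ELISA with fluorescence read-out 24 h after chemical dosing. Gain or loss of signal fitted bidirectionally against DMSO baseline.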

Read-out in another assay: CD69, CD69 (gene 969)
The experiment in a line: BSK_SAg_CD69: BioMAP Diversity Plus: SAg Assay for CD69 Biomarker Activity (AID 2283089).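 As to AC50: cell surface CD69 protein quantified by ELISA with fluorescence detection.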 The note with it: primary human HUVEC with PBMC; actives raise or lower the signal. The procedure, abridged:
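Endothelial/PBMC co-culture; chemical added; 24 h incubation; CD69 ELISA with fluorescence detection; bidirectional fit vs DMSO.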

Read-out in assay [13]: Monocyte Chemoattractant Protein-1 (MCP1), CCL2 (gene 6347)
The experiment in a line: BSK_SAg_MCP1: BioMAP Diversity Plus: SAg Assay for Monocyte Chemoattractant Protein-1 (MCP1) Biomarker Activity (AID 2283090). The note with it: primary human HUVEC with PBMC; actives raise or lower the signal. The procedure, abridged:
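MCP-1 levels in the endothelial–PBMC SAg co-culture were quantified by ELISA at 24 h post-dosing; both increases and decreases versus DMSO scored. Cytotoxicity monitored by SRB total protein in parallel cultures.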

Read-out in assay [14]: E-selectin (Homo sapiens) (UniProt P16581)
The experiment in a line: BSK_SAg_Eselectin: BioMAP Diversity Plus: SAg Assay for Eselectin Biomarker Activity (AID 2283091). To be noted: primary human HUVEC with PBMC; actives raise or lower the signal. The procedure, abridged:
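HUVEC co-cultured with PBMC, compound dosed then read at 24 h; E-selectin measured by ELISA. Activity fitted bidirectionally against DMSO as negative control and baseline.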

Read-out in assay [15]: Monokine induced gamma interferon (MIG), CXCL9 (gene 4283)
Nature of the assay: BSK_SAg_MIG: BioMAP Diversity Plus: SAg Assay for Monokine induced gamma interferon (MIG) Biomarker Activity (AID 2283092). To be noted: primary human HUVEC with PBMC; actives raise or lower the signal. An outline of the steps:
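Measures CXCL9 protein by ELISA in a human vascular primary-cell co-culture (umbilical vein endothelium with PBMC) 24 h after chemical addition. Activity is scored up or down from the DMSO control.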

A short description of assay [16]: BSK_SAg_PBMCCytotoxicity: PBMC Cytotoxicity Assessment in the BioMAP Diversity Plus: SAg Assay (AID 2283093).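 Also: PBMC viability measured as Alamar Blue reduction fluorescence at 546/580 nm; fitted both ways against DMSO so a hit may be loss or gain of signal.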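 As to AC50: PBMC superantigen activated with SEB plus TSST-1 one hour after compound addition.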 The note with it: primary human HUVEC with PBMC. The procedure, abridged: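 Compound added to 75,000 PBMC/well for 1 h; SEB and TSST-1 then added at 20 ng/mL final each; 90 h incubation; Alamar Blue 6 h; read 546/580 nm ex/em. Activity fitted bidirectionally relative to DMSO baseline.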

Read-out in assay [17]: Interleukin-8 (IL8), CXCL8 (gene 3576)
The experiment in a line: BSK_SAg_IL8: BioMAP Diversity Plus: SAg Assay for Interleukin-8 (IL8) Biomarker Activity (AID 2283094). The note with it: primary human HUVEC with PBMC; actives raise or lower the signal. An outline of the steps: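 ELISA read-out of IL-8 in a primary human vascular co-culture (umbilical vein endothelium plus PBMC), taken 24 h after compound addition. Values derive from bidirectional fits against DMSO negative controls.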

Read-out in assay [18]: Tissue Factor, F3 (gene 2152)
The experiment in a line: BSK_LPS_TissueFactor: BioMAP Diversity Plus: LPS Assay for Tissue Factor Biomarker Activity (AID 2283084). The note with it: primary human HUVEC with PBMC; actives raise or lower the signal. The procedure, abridged: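 Human umbilical vein endothelial cells co-cultured with peripheral blood mononuclear cells were dosed and stimulated with LPS. Cell-surface CD142 was quantified by ELISA at 24 h. Activity was fitted bidirectionally against DMSO baseline.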

As usually defined, the AC50 is the midpoint of the concentration-response curve, whichever way the signal moves.

Chain of Tumor necrosis factor (Homo sapiens) (P01375 whole entry, looked up): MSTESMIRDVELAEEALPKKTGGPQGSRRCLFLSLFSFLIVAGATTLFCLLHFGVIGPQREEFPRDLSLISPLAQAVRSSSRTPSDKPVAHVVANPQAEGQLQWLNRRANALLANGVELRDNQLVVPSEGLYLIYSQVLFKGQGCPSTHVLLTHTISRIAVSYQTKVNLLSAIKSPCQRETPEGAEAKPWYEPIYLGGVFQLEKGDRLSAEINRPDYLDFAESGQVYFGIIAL
Chain of E-selectin (Homo sapiens) (P16581 whole entry, looked up): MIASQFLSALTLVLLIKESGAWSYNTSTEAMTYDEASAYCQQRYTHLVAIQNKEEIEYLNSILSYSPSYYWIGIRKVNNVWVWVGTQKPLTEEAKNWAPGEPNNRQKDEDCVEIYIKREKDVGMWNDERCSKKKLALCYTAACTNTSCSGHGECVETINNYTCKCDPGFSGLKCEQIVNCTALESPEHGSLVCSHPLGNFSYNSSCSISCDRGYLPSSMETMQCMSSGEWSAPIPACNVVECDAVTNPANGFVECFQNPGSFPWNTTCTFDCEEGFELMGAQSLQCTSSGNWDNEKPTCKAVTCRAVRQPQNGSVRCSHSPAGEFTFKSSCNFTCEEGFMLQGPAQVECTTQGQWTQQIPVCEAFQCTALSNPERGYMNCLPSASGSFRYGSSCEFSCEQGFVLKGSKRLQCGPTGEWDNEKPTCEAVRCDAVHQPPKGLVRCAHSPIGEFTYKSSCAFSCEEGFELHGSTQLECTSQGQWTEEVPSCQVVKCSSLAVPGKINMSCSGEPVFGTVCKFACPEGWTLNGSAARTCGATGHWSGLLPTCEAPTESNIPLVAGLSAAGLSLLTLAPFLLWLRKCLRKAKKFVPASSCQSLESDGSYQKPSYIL

As to `CC(C)c1cccc(C(C)C)c1NC(=O)NS(=O)(=O)c1cc(C(C)(C)O)co1`, the outcome was “inactive” in assay [1]; “inactive” with CD40, CD40 (gene 958) [2]; “inactive” in assay [5]; “inactive” in assay [6]; “inactive” in assay [7]; “inactive” in [9]. For the same molecule, the outcome was “inactive” in assay [10]; “inactive” in assay [11]; “inactive” with CD38, CD38 (gene 952); “inactive” in the assay with CD40, CD40 (gene 958) [12]; “inactive” with CD69, CD69 (gene 969); “inactive” in assay [13]. Further, the result in assay [14], in assay [15], in assay [16] and in assay [17] was inactive. Besides, the AC50 in [3] was 0.148 µM (active); in [4], 0.152 µM (active); in assay [8], 1.04 µM (active).
For the molecule `NC=O`, the outcome in [1] is “inactive”; with CD40, CD40 (gene 958) [2] it was “inactive”; in assay [3] it was “inactive”; in assay [4], “inactive”; in [5] it was “inactive”; in assay [6] it was “inactive”. Also, the outcome is “inactive” in assay [7]; “inactive” in assay [8]; “inactive” in assay [9]; “inactive” in [10]; “inactive” in [11]; “inactive” in the assay with CD38, CD38 (gene 952). Also, the outcome with CD40, CD40 (gene 958) [12] was “inactive”; with CD69, CD69 (gene 969) it was “inactive”; in [13], “inactive”; in assay [14], “inactive”; in [15], “inactive”; in [17], “inactive”.
Turning to `CCN(CC)CCOc1ccc(C(=C(Cl)c2ccccc2)c2ccccc2)cc1`, the AC50 in [1] is 13.7 µM (active); with CD40, CD40 (gene 958) [2], 8.67 µM (active); in assay [3], 13.3 µM (active); in [5], 10.4 µM (active); in assay [6] it was 8.81 µM (active); in [7], 14.3 µM (active). The AC50 is 8.26 µM (active) in assay [8]; 9.21 µM (active) in [9]; 29.8 µM (active) in assay [18]; 11.8 µM (active) in [10]; 13.2 µM (active) in assay [11]; 8.84 µM (active) with CD38, CD38 (gene 952). Moreover, the AC50 with CD40, CD40 (gene 958) [12] is 11 µM (active); with CD69, CD69 (gene 969), 12.4 µM (active); in [13], 11.2 µM (active); in [14], 13.5 µM (active); in assay [15], 13.8 µM (active); in assay [16], 6.29 µM (active). For the same molecule, in [17], the half-maximal activity concentration (AC50) is 7.87 µM (active).
